Source: PubChem BioAssay
Activity calls are given as the source filed them.

Columns and labels:
[1] = test system: PRMT1 (protein arginine N-methyltransferase 1); assay: PRMT1 binders on small-molecule microarrays, primary screen, biochemical, small-molecule microarray, 635 nm fluorescence (AID 1088); conditions: small-molecule microarray binding, higher = more signal;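 further: binding of Prmt1 protein to compounds spotted on small-molecule microarray slides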
[2] = yeast growth modulation, basal conditions, primary screen, YJM789 clinical isolate, OD600, 24 h (AID 1089);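 further: growth of clinical yeast isolate S. cerevisiae YJM 789 seeded 1000 cells per well; test concentration not given here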; conditions: S. cerevisiae YJM789 growth, higher = more signal, called active from +8 up or from −8 down
[3] = fission yeast growth modulation, primary screen, strain 972, OD600, 24 h, no modulator (AID 1090);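 further: basal condition with compound alone and no growth modifier present; test concentration not given here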; conditions: S. pombe 972 growth, higher = more signal, called active from +8 up or from −8 down
[4] = S. cerevisiae growth modulation with rapamycin, primary screen, strain BY4716, OD600, 96 h (AID 1091); conditions: higher = more signal, called active from +8 up or from −8 down; further: test concentration not given here
[5] = biological target: Torsin-1A-interacting protein 2 (Homo sapiens) (UniProt Q8NFQ8); assay: LULL1 binders on small-molecule microarray, primary screen, cell lysate, human LULL1 lysate, 635/667 nm fluorescence (AID 1092); conditions: hLULL1 lysate binding, 635 nm fluorescence, higher = more signal;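 further: probe is lysate of COS7 cells overexpressing human LULL1; score merges per-feature 667 nm fluorescence with signal-to-noise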
Torsin-1A-interacting protein 2 (Homo sapiens), sequence (Q8NFQ8 whole entry, looked up): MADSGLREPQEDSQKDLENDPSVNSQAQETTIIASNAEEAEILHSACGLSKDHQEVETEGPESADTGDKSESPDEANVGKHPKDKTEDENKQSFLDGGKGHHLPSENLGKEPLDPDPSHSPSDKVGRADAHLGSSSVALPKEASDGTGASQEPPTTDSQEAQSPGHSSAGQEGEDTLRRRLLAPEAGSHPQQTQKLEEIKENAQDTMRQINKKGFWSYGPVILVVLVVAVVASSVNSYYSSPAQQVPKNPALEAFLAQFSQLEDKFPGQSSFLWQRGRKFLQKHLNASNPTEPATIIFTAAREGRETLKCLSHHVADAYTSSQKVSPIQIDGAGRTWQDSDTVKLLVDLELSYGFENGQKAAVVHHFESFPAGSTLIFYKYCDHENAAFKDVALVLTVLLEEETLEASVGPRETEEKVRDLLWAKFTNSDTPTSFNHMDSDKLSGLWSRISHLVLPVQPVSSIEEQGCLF

[6] = E. coli growth modulation, two-sided OD650, primary screen, E. coli filamentation project, strain DRC41, 24 h (AID 1093); conditions: OD650, 24 h, higher = more signal, called active from +8 up or from −8 down;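 further: MC1000 strain lacking acrAB efflux and sulA so SOS filamentation is blocked; test concentration not given here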
[7] = small-molecule microarray binders of probe aLefty2, primary screen, biochemical, biotinylated probe, 635/667 nm fluorescence (AID 1094); conditions: higher = more signal;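 further: score merges spot fluorescence near 667 nm with spot signal-to-noise ratio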
[8] = test system: Noggin (protein binding on small-molecule microarray); assay: Noggin binders on small-molecule microarray, primary screen, biochemical, 635/667 nm fluorescence (AID 1095); conditions: 635 nm fluorescence, higher = more signal;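 further: score merges 667 nm feature fluorescence with signal to noise over triplicate slides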
[9] = biological target: Neurogenic locus notch homolog protein 3 (Homo sapiens) (UniProt Q9UM47); assay: NOTCH3 binders on small-molecule microarray, primary screen, biochemical, 635/667 nm fluorescence (AID 1096); conditions: NOTCH3 binding, 635 nm fluorescence, higher = more signal
Neurogenic locus notch homolog protein 3 (Homo sapiens), sequence (Q9UM47 whole entry, looked up): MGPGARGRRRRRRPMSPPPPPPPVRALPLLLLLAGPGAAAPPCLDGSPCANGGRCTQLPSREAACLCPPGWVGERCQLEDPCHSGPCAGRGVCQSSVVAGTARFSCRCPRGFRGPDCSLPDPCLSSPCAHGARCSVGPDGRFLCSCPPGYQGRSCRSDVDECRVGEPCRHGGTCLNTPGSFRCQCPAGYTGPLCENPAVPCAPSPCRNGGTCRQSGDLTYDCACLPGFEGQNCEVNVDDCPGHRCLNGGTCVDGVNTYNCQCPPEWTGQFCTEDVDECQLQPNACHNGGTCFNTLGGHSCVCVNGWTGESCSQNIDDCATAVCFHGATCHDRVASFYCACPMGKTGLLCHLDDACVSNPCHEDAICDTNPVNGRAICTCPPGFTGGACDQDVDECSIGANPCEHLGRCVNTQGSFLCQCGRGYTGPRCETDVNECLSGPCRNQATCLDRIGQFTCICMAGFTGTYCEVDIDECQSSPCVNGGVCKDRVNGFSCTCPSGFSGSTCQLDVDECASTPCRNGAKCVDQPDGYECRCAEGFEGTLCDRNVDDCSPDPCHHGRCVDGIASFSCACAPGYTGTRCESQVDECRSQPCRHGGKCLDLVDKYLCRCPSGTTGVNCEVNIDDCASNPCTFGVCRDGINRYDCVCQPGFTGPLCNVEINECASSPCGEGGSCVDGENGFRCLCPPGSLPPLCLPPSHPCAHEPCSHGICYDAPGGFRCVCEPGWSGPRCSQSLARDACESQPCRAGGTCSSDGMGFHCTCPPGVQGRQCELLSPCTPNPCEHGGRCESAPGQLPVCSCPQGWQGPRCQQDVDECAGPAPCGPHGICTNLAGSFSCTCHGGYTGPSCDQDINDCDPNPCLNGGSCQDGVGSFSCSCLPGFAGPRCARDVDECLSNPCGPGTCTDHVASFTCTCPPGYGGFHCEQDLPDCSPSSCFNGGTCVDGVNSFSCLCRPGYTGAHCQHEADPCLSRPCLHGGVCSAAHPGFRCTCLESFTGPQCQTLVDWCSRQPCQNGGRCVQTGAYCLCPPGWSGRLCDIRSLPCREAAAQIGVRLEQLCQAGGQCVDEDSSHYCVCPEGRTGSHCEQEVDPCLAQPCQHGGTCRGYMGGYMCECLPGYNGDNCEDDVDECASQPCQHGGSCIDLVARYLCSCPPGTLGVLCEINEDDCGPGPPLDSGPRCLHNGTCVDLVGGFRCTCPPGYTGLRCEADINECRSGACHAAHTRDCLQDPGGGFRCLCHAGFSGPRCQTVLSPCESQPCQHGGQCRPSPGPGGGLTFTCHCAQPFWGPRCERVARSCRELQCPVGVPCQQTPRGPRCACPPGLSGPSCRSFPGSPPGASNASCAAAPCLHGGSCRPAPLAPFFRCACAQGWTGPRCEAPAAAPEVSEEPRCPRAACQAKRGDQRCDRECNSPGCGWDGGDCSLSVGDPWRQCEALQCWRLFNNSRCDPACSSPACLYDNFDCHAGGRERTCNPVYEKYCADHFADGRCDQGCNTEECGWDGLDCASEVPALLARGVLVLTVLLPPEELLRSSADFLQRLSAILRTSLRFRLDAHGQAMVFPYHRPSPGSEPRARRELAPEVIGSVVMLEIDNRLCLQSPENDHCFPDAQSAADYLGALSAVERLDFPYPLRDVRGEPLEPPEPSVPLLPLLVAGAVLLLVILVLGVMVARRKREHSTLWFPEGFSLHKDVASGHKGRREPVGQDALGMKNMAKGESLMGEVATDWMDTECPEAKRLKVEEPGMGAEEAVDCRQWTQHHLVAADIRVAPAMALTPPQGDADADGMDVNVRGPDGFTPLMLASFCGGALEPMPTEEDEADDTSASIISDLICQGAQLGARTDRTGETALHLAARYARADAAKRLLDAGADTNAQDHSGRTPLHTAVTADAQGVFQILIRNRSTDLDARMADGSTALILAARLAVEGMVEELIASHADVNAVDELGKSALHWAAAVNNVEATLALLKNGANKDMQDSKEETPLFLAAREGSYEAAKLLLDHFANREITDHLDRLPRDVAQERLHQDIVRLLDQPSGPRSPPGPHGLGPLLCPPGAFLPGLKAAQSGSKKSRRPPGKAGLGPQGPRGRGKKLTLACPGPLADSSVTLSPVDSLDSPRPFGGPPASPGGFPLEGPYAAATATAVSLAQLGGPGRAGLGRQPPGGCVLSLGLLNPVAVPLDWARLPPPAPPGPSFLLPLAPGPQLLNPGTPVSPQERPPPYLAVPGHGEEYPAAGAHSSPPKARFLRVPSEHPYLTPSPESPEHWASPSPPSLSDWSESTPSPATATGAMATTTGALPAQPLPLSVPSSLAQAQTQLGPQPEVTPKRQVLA

[10] = small-molecule microarray binders of probe aEGFR, primary screen, biochemical, biotinylated probe, 635/667 nm fluorescence (AID 1097); conditions: higher = more signal;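 further: probe is a biotinylated anti-EGFR antibody binding compounds printed on slides; score combines fluorescence near 667 nm and signal to noise of each spot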
[11] = test system: Plasmodium falciparum Sir2 (PF13_0152, Sir2A); assay: pfSir2 binders on small-molecule microarrays, primary screen, biochemical, small-molecule microarray, 635 nm fluorescence (AID 1098); conditions: small-molecule microarray binding, fluorescence 635 nm; higher = more signal;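 further: score merges spot fluorescence intensity with its signal-to-noise ratio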
[12] = small-molecule microarray binders of probe aDKK1, primary screen, biochemical, biotinylated probe, 635/667 nm fluorescence (AID 1099); conditions: higher = more signal;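 further: score merges 667nm spot fluorescence with signal to noise across triplicate slides; reference of the scale not given here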
[13] = small-molecule microarray binders of probe aCHRDL2, primary screen, biochemical, biotinylated probe, 635/667 nm fluorescence (AID 1100); conditions: higher = more signal
[14] = splicing luciferase reporter signal modulators, primary screen, spliceosome inhibition project, cell-based, HEK293, splice +/- reporter (AID 1101); conditions: luminescence, 24 h, higher = more signal, called active from +8 up or from −8 down;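 further: HEK293 cells carrying a splicing-competent luciferase reporter gene; test concentration not given here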
[15] = biological target: Fibroblast growth factor 10 (Homo sapiens) (UniProt O15520); assay: FGF10 binders on small-molecule microarrays, primary screen, biochemical, small-molecule microarray, 635 nm fluorescence (AID 1102); conditions: FGF10 binding, fluorescence 635 nm, higher = more signal
Fibroblast growth factor 10 (Homo sapiens), sequence (O15520 whole entry, looked up): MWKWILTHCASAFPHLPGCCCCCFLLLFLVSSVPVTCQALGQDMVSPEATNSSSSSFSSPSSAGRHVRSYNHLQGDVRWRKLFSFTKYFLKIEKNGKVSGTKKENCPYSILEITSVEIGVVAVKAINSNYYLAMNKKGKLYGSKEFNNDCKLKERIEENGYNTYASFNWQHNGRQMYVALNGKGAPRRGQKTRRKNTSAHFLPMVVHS

[16] = test system: glycogen synthase kinase-3 (GSK3A per assay name; protocol says GSK3B); assay: GSK3 binders on small-molecule microarrays, primary screen, biochemical, small-molecule microarray, 635 nm fluorescence, GSK3A (AID 1103); conditions: small-molecule microarray binding, fluorescence 635 nm; higher = more signal; further: the record names both GSK3A and GSK3B
[17] = biological target: Epidermal growth factor receptor (Homo sapiens) (UniProt P00533); assay: EGFR binders on small-molecule microarrays, primary screen, biochemical, small-molecule microarray, 635 nm fluorescence (AID 1104); conditions: EGFR binding, higher = more signal;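 further: score merges 667 nm emission intensity with spot signal to noise over triplicate slides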
Epidermal growth factor receptor (Homo sapiens), sequence (P00533 whole entry, looked up): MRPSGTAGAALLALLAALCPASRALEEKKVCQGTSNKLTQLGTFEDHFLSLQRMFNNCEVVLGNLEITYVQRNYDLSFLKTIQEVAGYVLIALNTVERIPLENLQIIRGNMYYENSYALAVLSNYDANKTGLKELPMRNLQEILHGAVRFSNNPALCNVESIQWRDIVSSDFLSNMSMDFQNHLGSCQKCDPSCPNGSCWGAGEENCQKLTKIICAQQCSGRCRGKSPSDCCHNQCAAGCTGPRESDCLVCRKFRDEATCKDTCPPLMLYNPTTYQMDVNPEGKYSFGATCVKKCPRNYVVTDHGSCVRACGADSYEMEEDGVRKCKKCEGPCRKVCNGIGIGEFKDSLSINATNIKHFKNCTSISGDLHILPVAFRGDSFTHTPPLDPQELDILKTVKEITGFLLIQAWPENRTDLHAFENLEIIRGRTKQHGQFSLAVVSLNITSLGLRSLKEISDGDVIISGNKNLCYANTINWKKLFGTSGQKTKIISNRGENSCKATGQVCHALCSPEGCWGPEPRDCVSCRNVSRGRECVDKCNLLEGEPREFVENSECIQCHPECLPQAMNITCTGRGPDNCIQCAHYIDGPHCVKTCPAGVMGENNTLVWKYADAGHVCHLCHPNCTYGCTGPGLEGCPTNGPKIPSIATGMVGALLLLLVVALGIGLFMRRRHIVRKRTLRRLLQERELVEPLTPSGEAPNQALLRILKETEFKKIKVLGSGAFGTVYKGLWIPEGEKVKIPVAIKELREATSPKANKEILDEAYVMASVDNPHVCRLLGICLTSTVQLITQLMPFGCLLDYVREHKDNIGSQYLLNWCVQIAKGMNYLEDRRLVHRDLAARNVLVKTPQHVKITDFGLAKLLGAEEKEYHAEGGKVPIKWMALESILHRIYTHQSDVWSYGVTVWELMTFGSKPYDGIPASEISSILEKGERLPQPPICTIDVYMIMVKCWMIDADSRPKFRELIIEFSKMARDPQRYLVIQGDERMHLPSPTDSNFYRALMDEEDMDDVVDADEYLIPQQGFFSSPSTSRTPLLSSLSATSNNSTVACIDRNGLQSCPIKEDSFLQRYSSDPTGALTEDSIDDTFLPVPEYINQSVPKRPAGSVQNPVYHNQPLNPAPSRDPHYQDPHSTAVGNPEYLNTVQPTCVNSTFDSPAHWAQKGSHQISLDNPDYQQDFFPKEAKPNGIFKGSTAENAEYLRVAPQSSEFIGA

[18] = biological target: Follistatin-related protein 3 (Homo sapiens) (UniProt O95633); assay: FSTL3 binders on small-molecule microarrays, primary screen, biochemical, small-molecule microarray, 635 nm fluorescence (AID 1105); conditions: FSTL3 binding, higher = more signal;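 further: score merges emission near 667 nm and signal to noise per printed spot across three slides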
Follistatin-related protein 3 (Homo sapiens), sequence (O95633 whole entry, looked up): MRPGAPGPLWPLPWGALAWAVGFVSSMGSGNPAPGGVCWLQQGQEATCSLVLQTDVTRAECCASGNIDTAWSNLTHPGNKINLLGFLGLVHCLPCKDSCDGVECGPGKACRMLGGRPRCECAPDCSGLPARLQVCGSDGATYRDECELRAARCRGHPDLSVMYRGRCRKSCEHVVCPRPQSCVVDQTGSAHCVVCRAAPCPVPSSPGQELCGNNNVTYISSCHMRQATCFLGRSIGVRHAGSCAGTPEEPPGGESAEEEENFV

[19] = biological target: Dickkopf-related protein 1 (Homo sapiens) (UniProt O94907); assay: DKK1 binders on small-molecule microarrays, primary screen, biochemical, small-molecule microarray, 635 nm fluorescence scan (AID 1106); conditions: DKK1 binding, higher = more signal;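 further: score merges emission near 667 nm with signal to noise over three replicate slides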
Dickkopf-related protein 1 (Homo sapiens), sequence (O94907 whole entry, looked up): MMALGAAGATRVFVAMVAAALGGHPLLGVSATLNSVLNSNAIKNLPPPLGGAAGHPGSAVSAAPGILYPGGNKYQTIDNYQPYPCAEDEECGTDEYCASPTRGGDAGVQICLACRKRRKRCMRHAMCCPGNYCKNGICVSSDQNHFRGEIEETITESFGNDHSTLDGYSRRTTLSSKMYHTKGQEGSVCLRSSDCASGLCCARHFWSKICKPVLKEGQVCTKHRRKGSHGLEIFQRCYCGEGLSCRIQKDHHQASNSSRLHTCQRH

[20] = test system: Inhibin beta A chain (activin A); assay: INHBA (activin A) binders on microarrays, primary screen, biochemical, small-molecule microarray, 635 nm fluorescence scan (AID 1107); conditions: small-molecule microarray binding, higher = more signal;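 further: mouse activin A protein probed at 4.33 µg/mL on printed slides; score merges bound-protein fluorescence near 667 nm with spot signal-to-noise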

Row | Compound | composite z-score [1] | z-score [2] | z-score [3] | z-score [4] | composite z-score [5] | z-score [6] | composite z-score [7] | composite z-score [8] | composite z-score [9] | composite z-score [10] | composite z-score [11] | composite z-score [12] | composite z-score [13] | z-score [14] | composite z-score [15] | composite z-score [16] | composite z-score [17] | composite z-score [18] | composite z-score [19] | composite z-score [20]
1 | CC1=C[C@@]2(CO)C(=O)[C@]3(CO3)[C@@H]1[C@H]1[C@]2(C)C=C(CO)C(=O)[C@]12CO2 | 0.295 | -1.32 (inactive) | -9.27 (active) | -0.946 (inactive) | 0.0091 | 0.179 (inactive) | -0.113 | 0.177 | 0.652 | -0.276 | 0.451 | 0.0159 | -0.52 | -0.23 (inactive) | 0.302 | 0.296 | 0.33 | 0.951 | 0.241 | 0.421
2 | Cc1ccc(S[C@]2(C(=O)NCC(F)(F)F)CC(=O)N(C3CCCCC3)[C@@H]2c2ccc(CO)cc2I)cc1 | 1.54 | -0.332 (inactive) | -0.692 (inactive) | 1.23 (inactive) | 2.82 | 0.312 (inactive) | 0.171 | 0.456 | 1.14 | 0.0516 | 0.894 | 0.119 | 0.408 | -0.635 (inactive) | 0.919 | 1.24 | 0.395 | 0.914 | 0.133 | 0.469
3 | COC(=O)[C@@]1(Cc2ccc(F)cc2)[C@H]2c3cc(C(=O)N4CCCC4)n(CCN4CNCC4=O)c3C[C@H]2CN1C(=O)c1ccccc1 | 1.2 | 0.614 (inactive) | -0.198 (inactive) | 0.316 (inactive) | 3.97 | -0.151 (inactive) | 0.459 | 0.46 | 0.842 | 0.118 | 1.51 | 0.845 | 0.82 | 1.64 (inactive) | -0.142 | 1.26 | -0.472 | 0.131 | -1.29 | 0.781
4 | CCOC(=O)C[C@H]1[C@H](OC(=O)c2ccccc2-c2ccccc2)[C@@H](NC(=O)C2CCCCC2)c2cc(OCCCO)ccc2N1C(=O)Cc1ccc(OC)cc1 | 0.143 | -0.93 (inactive) | -0.0289 (inactive) | -0.144 (inactive) | 0.735 | -1.05 (inactive) | -0.132 | 0.159 | -0.292 | -0.139 | -0.0395 | -0.189 | 0.0017 | -0.0496 (inactive) | 0.0134 | -0.625 | 0.0178 | 0.138 | -0.259 | 0.489
5 | CCCC[C@@H]1C[C@H]1[C@@H](NC(=O)c1cccs1)c1ccc(C(F)(F)F)cc1 | 0.183 | 1.19 (inactive) | 1.01 (inactive) | -0.0454 (inactive) | -0.683 | -1.72 (inactive) | -0.0009 | -0.345 | -0.182 | -0.168 | 0.0819 | 0.0202 | 0.549 | 0.101 (inactive) | -0.609 | -0.776 | -0.507 | -0.152 | -0.0222 | 1.09
6 | C=CCC(OC(C)=O)[C@@H]1[C@@H](N(Cc2cc3ccccc3o2)C(=O)c2ccc(C)cc2)c2cc(OCCCO)ccc2N1C(=O)Cc1ccc(OC)cc1 (stereo not given in full) | 0.23 | 0.0303 (inactive) | -0.841 (inactive) | -0.131 (inactive) | 0.692 | 1.21 (inactive) | 0.0761 | -0.0512 | 0.233 | -0.15 | -0.0682 | -0.199 | 0.33 | -0.669 (inactive) | 0.289 | 0.121 | -0.147 | 0.087 | 0.0807 | 1.01
7 | CN(C)CCCNC(=O)[C@@]1(c2ccc([N+](=O)[O-])cc2)CC(=O)N(CC23CC4CC(CC(C4)C2)C3)[C@@H]1c1ccc(CO)cc1I | 1.53 | -25.1 (active) | -18.6 (active) | -2.21 (inactive) | 2.35 | -6.64 (inactive) | -0.182 | 1.75 | 1.06 | 0.0209 | 1.59 | -0.0761 | 0.407 | -0.854 (inactive) | 0.879 | 0.556 | 0.555 | 1.34 | 1.08 | 0.0974
8 | O=C1N(Cc2ccccc2)c2ccccc2[C@@H]2OC(c3ccc(OCCCO)cc3)=N[C@]12Cc1ccccc1 | 1.38 | -0.548 (inactive) | -1.14 (inactive) | 4.88 (inactive) | 2.93 | 0.8 (inactive) | 0.0759 | 0.307 | 0.804 | -0.0391 | 0.959 | 0.659 | 1 | -0.0483 (inactive) | 0.504 | 0.852 | 0.224 | 0.61 | 0.0877 | 1.13
9 | CC(C)(C)OC(=O)CC[C@]1(C(=O)NCc2ccccc2)N=C(c2ccc(OCCCO)cc2)O[C@H]1c1ccccc1CN=[N+]=[N-] | 1.54 | 0.133 (inactive) | 0.0256 (inactive) | 0.176 (inactive) | 3.46 | 0.868 (inactive) | 0.214 | 1.2 | 1.05 | 0.134 | 1.45 | 0.242 | 0.545 | 0.22 (inactive) | 1.22 | 1.36 | 0.227 | 1.37 | 0.133 | 0.554
10 | COC(=O)Cn1c(C(=O)N(C)C)cc2c1C[C@H]1CN(C(=O)c3ccccc3)[C@@](Cc3ccc(F)cc3)(C(=O)OC)[C@@H]21 | -0.397 | 1.28 (inactive) | 1.42 (inactive) | 1.61 (inactive) | 2.81 | -0.581 (inactive) | 0.639 | -0.327 | 0.104 | 0.561 | 0.441 | 0.903 | 0.823 | -0.233 (inactive) | 1.33 | -0.367 | 0.404 | 0.139 | -0.0283 | 0.65
